# Measured values reported in PubChem BioAssay AID2284354 (EPA ToxCast).
# Records with an inconclusive call do not appear. Activity calls are given as the source filed them. The calls were made as follows: active = hit-call score of the fitted dose curve at least 0.9, where 1 is the maximum; inconclusive = response in the unintended direction; inactive = score below 0.9.
# Target: human Retinoid X Receptor beta (RXRb), RXRB (gene 6257) (UniProt P28702)
# Experiment: ATG_hRXRb_EcoTox2: Attagene TRANS-FACTORIAL EcoTox-2 HepG2 Assay for human Retinoid X Receptor beta (RXRb)
# Description: ATG_EcoTox2 is a cell-based, multiplexed assay created by modifying the existing Attagene TRANS-FACTORIAL system to include a panel of nuclear receptors from some or all the following species: human (Homo sapiens), african clawed frog (Xenopus laevis), rainbow trout (Oncorhynchus mykiss), japanese medaka (Oryzias latipes), and zebrafish (Danio rerio). The ECOTOX2-FACTORIAL format uses HepG2, a human liver cell line, with measurements taken at 24 hours after chemical dosing in a 24-well plate. ATG_hRXRb_EcoTox2 is one of 29 assay components calculated in the ATG_EcoTox2 assay. It is designed to make measurements of mRNA induction, a form of inducible reporter, as detected with fluorescence intensity signals by Reverse transcription polymerase chain reaction (RT-PCR) and Capillary electrophoresis technology.The assay endpoint ATG_hRXRb_EcoTox2 was analyzed in the positive analysis fitting direction relative to DMSO as the negative control and baseline of activity. Using a type of inducible reporter, measures of mRNA for gain-of-signal activity can be used to understand the reporter gene at the transcription factor-level as they relate to the gene RXRb. Furthermore, this assay endpoint can be referred to as a primary readout, because this assay has produced multiple assay endpoints where this one serves a reporter gene function. To generalize the intended target to other relatable targets, this assay endpoint is annotated to the nuclear receptor intended target family, where the subfamily is non-steroidal.
# Human liver HepG2 cells are transiently transfected with multiple reporter transcription units (MRTUs) in 6-well plates using FuGene 6 reagent (Roche; 3 ml FuGene/1 mg DNA). The MRTU constructs are regulated by a cis-regulating element (promoter). Each RTU expresses a GAL4-UAS that regulates the transcription of a nearby target reporter gene sequence. A major difference between the CIS and TRANS system is that in CIS activities of endogenous TFs are measured, whereas the TRANS assay evaluates changes in activities of exogenous, chimeric NR-Gal4 proteins. […] At the end of 24 hour incubation, total RNA was isolated using TriZol reagent (Invitrogen). The isolated RNA is then reverse-transcribed using oligo(dT) primer and Mo-MLV reverse transcriptase (Invitrogen) with DNAse I (Ambion) treatment for 30 min. The one-tenth of the produced cDNA was amplified by PCR using Taq DNA polymerase (Invitrogen) and two reporter sequence-specific primers. […] The fragments were purified using Qiaquick PCR columns (Qiagen), analyzed on an ABI 3130xL genetic analyzer (Applied Biosystems) with peak positions identified by using a set of X-rhodamine (ROX)-labeled MapMarker1000 molecular weight standards (BioVentures). […]
# Sequence of human Retinoid X Receptor beta (RXRb), RXRB (gene 6257) (P28702 whole entry, looked up): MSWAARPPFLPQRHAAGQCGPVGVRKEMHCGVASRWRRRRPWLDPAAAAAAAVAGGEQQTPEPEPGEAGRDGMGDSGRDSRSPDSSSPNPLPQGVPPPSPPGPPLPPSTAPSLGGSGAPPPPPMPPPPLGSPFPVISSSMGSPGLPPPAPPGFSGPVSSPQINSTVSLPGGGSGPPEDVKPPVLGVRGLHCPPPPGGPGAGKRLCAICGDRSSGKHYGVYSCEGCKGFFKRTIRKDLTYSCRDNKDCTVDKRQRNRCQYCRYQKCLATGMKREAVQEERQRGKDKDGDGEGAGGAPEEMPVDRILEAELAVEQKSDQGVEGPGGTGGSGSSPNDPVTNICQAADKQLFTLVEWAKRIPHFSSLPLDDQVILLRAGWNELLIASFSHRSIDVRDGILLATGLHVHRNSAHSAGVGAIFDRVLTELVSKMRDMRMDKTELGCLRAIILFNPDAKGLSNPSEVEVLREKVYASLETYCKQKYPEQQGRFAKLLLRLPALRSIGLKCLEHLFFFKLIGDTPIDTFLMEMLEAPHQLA
Structure (SMILES),AC50,outcome
[Cl][Sn]([c]1ccccc1)([c]1ccccc1)[c]1ccccc1,0.041 µM (active),
O=S(=O)(O)C(F)(F)C(F)(F)C(F)(F)C(F)(F)C(F)(F)C(F)(F)F,,inactive
CCCCOCN(C(=O)CCl)c1c(CC)cccc1CC,36.6 µM (active),
O=C(O)C(F)(F)C(F)(F)C(F)(F)C(F)(F)C(F)(F)C(F)(F)C(F)(F)F,29 µM (active),
